Results published in paper PMC5540273 (PLoS ONE, 2017).

Experiments:
Details in all cases: concentration: 1 μM, replicates: in singlicate; n = 1
MERTK = system: MERTK
MET = system: MET
MINK = system: T1, MINK
T1 construct: gene MINK1

MKK7 = system: MKK7
MKNK1 = system: MKNK1
MKNK2 = system: MKNK2
MLCK = system: T2, MLCK
T2 construct: gene MYLK3

MLK1 = system: T3, MLK1
T3 construct: gene MAP3K9

MLK2 = system: MLK2
MLK3 = system: MLK3
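Note: KINOMEscan kinase panel screen.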

| SMILES | %Inh (MERTK) [%] | %Inh (MET) [%] | %Inh (MINK) [%] | %Inh (MKK7) [%] | %Inh (MKNK1) [%] | %Inh (MKNK2) [%] | %Inh (MLCK) [%] | %Inh (MLK1) [%] | %Inh (MLK2) [%] | %Inh (MLK3) [%] |
| --- | --- | --- | --- | --- | --- | --- | --- | --- | --- | --- |
| CCCc1ccc(S(=O)(=O)NC2CCN(c3ccnc(Nc4ccc(OC)cc4)n3)C2)cc1 (stereo not shown) [GSK1379737] | 16 | 0 | 0 | 0 | 0 | 6 | 11 | 0 | 0 | 4 |
| Nc1nc(-c2cccnc2)c(-c2ccnc3ccccc23)s1 [GW684083] | 0 | 0 | 51 | 0 | 1 | 0 | 30 | 0 | 0 | 7 |
| COc1ccc(Nc2nccc(N3CCC(NC(=O)c4cccc(NC(C)=O)c4)C3)n2)cc1 (stereo not shown) [GSK1379732] | 24 | 0 | 17 | 0 | 0 | 12 | 31 | 0 | 0 | 12 |
| CNc1nccc(-c2c(-c3ccc(F)cc3)ncn2C2CCN(C)CC2)n1 [SB-222903] | 0 | 6 | 43 | 0 | 0 | 0 | 0 | 0 | 31 | 0 |
| Fc1cccc(COc2ccc(Nc3ncnc4cc[nH]c34)cc2Cl)c1 | 0 | 8 | 34 | 0 | 19 | 10 | 0 | 9 | 0 | 32 |
| OCCOCCn1ccc2ncnc(Nc3ccc(Oc4cccc(Cl)c4)c(Cl)c3)c21 | 0 | 0 | 0 | 0 | 0 | 3 | 0 | 0 | 37 | 22 |
| O=C(NCCCN1CCCC1=O)c1cnc(NCc2cc(Cl)ccc2Cl)nc1NC1CCNCC1 | 63 | 0 | 0 | 0 | 0 | 0 | 11 | 0 | 0 | 0 |
| O=c1cc(N2CCOCC2)nc2n(Cc3cccc(Cl)c3)ccn12 [GSK2296823] | 15 | 0 | 0 | 12 | 0 | 15 | 0 | 0 | 19 | 0 |
| FC(F)(F)c1cc(Nc2nccc(-c3c(-c4ccc(Cl)cc4)nn4ncccc34)n2)ccc1Cl [GW829351] | 11 | 0 | 0 | 0 | 0 | 0 | 10 | 0 | 4 | 0 |
| O=C(Nc1n[nH]c2nc(-c3ccco3)c(Br)cc12)c1ccc(CN2CCCC2)cc1.O=C(O)[C@H](O)[C@@H](O)C(=O)O [SB-742352] | 22 | 0 | 0 | 0 | 0 | 0 | 69 | 0 | 0 | 10 |
| Cl.c1ccc(Cn2ncc3cc(Nc4ncnc5ccccc45)ccc32)cc1 [GW273749] | 9 | 0 | 0 | 0 | 6 | 30 | 0 | 0 | 0 | 0 |
| CSc1ccc(NC2=C(c3ccccc3Cl)C(=O)NC2=O)cc1 [SB-342411] | 0 | 0 | 2 | 39 | 100 | 0 | 0 | 9 | 0 | 4 |
| COc1cc2c(Nc3cccc(NC(=O)c4ccccc4)c3)ncnc2cc1OCCCN1CCOCC1 [GSK223810] | 20 | 1 | 0 | 0 | 23 | 9 | 0 | 0 | 23 | 13 |
| Fc1cccc(COc2ccc(Nc3ncnc4nn5ccccc5c34)cc2Cl)c1 [GW689066] | 6 | 0 | 0 | 0 | 4 | 0 | 4 | 0 | 0 | 0 |
| C[C@@H]1CCN(C(=O)CO)C[C@@H]1N(C)c1ncnc2[nH]ccc12 | 0 | 0 | 0 | 0 | 0 | 0 | 14 | 0 | 35 | 8 |
| Cl.O=S(=O)(c1cccc(F)c1)c1ccc(Nc2ncnc3cc(Br)sc23)cc1Cl [GSK306886] | 37 | 0 | 0 | 0 | 11 | 11 | 0 | 0 | 0 | 2 |
